In PubChem BioAssay (NCATS):
Results filed as inconclusive are left out. The source made the active and inactive calls. Calls come from the whole dose curve; as a rule, active = well fitted curve in the direction sought with a large enough effect; inconclusive = small, poorly fitted or top-dose-only effect, or another doubt; inactive = no such curve, though single readings can be large; an effect the other way counts as inactive or inconclusive.

How the values were obtained:
C33A = test: Primary qHTS to identify gynecologic anti-cancer compounds using libraries of approved drugs and bioactive compounds (AID 1345084); details: Gynecologic cancer cell panel viability, ATPlite luminescence, 48 h; series mostly up to 57.5 µM; note: nearly all actives have a fitted effect of over 55% in size; note: potency is the fitted concentration of half-maximal effect
Procedure, shortened: (§1)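 Five-point cytotoxicity, 48 h drug exposure at 37 C, 5% CO2, on cells seeded 16 h beforehand. ATP content read by ATPlite luminescence.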

CAOV3 = test: as above; details: Gynecologic cancer cell panel viability, ATPlite luminescence, 48 h; series mostly up to 57.5 µM
Procedure, shortened: as §1

CASKI = test: as above; details: Gynecologic cancer cell panel viability, ATPlite luminescence, 48 h; series mostly up to 57.5 µM
Procedure, shortened: as §1

Es-2 = test: as above; details: Gynecologic cancer cell panel viability, ATPlite luminescence, 48 h; series mostly up to 57.5 µM
Procedure, shortened: as §1

HeLa = test: as above; details: Gynecologic cancer cell panel viability, ATPlite luminescence, 48 h; series mostly up to 57.5 µM
Procedure, shortened: as §1

Hek293T = test: as above; details: Gynecologic cancer cell panel viability, ATPlite luminescence, 48 h, control line for the selectivity index; series mostly up to 57.5 µM
Procedure, shortened: as §1

JEG-3 = test: as above; details: Gynecologic cancer cell panel viability, ATPlite luminescence, 48 h; series mostly up to 57.5 µM
Procedure, shortened: as §1

OV90 = test: as above; details: Gynecologic cancer cell panel viability, ATPlite luminescence, 48 h; series mostly up to 57.5 µM
Procedure, shortened: as §1

PA-1 = test: as above; details: Gynecologic cancer cell panel viability, ATPlite luminescence, 48 h; series mostly up to 57.5 µM
Procedure, shortened: as §1

SKOV3 = test: as above; details: Gynecologic cancer cell panel viability, ATPlite luminescence, 48 h; series mostly up to 57.5 µM
Procedure, shortened: as §1

Tov-21-G = test: as above; details: Gynecologic cancer cell panel viability, ATPlite luminescence, 48 h; series mostly up to 57.5 µM
Procedure, shortened: as §1

Tov112D = test: as above; details: Gynecologic cancer cell panel viability, ATPlite luminescence, 48 h; series mostly up to 57.5 µM
Procedure, shortened: as §1

NIH3T3 = test: qHTS assay to identify novel small-molecules to repurpose for Merkel cell carcinoma treatment (AID 1296009); details: MCC and control cell lines, CellTiter-Glo viability, 72 h; at 44.8 µM (top of the series) unless noted; note: nearly all actives have a fitted effect of over 60% in size
Procedure, shortened: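 Luminescence from CellTiter-Glo, read 10 min after addition at room temperature, reported viability following a 72 hr, 37 degree celsius treatment with NPC or MIPE compounds in titration; values normalized to plate controls.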

Measured: Potency

Cc1cc(O)cc(Oc2cc(C)c(C(=O)O)c(O)c2)c1
not listed: NIH3T3
inactive: all other assays above

Clc1ccc2c(c1)C1=NCCN1c1c(-c3noc(C4CC4)n3)ncn1-2
active: HeLa 3.16 µM
not listed: CAOV3
inactive: all other assays above

CC1(C)C(O)CCC2(C)C1C(O)C=C1COC(=O)C12O (stereo unspecified)
not listed: NIH3T3
inactive: all other assays above

OC1COC(OCC2OC(OCCc3ccccc3)C(O)C(O)C2O)C(O)C1O (stereo unspecified)
inactive: NIH3T3 inactive [at 17.4 µM] | C33A | CASKI | Es-2 | HeLa | Hek293T | JEG-3 | OV90 | PA-1 | SKOV3 | Tov-21-G | Tov112D

Cc1ccc(Sc2cncc3sc(C(N)=O)cc23)cc1
not listed: C33A | CASKI | JEG-3 | Tov-21-G
inactive: all other assays above

CCN(c1cc(C#CCN2CCOCC2)cc(C(=O)NCc2c(C)cc(C)[nH]c2=O)c1C)C1CCC(N(C)CCOC)CC1 (stereo unspecified)
not listed: CAOV3
inactive: all other assays above

COC1C=C([C@@H]2CC=C3[C@@]4(C)C(CC[C@]32C)[C@@]2(C)C=CC(=O)C(C)(C)C2C[C@H]4OC(C)=O)C(=O)O1 (stereo partly specified)
inactive: NIH3T3 inactive [at 17.4 µM] | C33A | CASKI | Es-2 | HeLa | Hek293T | JEG-3 | OV90 | PA-1 | SKOV3 | Tov-21-G | Tov112D

COC1CCCC/C(C)=C/C2C=C(C)C(C)C3C(CC(C)C)NC(=O)C23C(=O)C1 (stereo unspecified)
inactive: NIH3T3 inactive [at 17.4 µM] | C33A | CASKI | HeLa | Hek293T | JEG-3 | OV90 | PA-1 | Tov-21-G | Tov112D
